The source made the active and inactive calls.
How the values were obtained:
[1] = E. coli DRC41 culture turbidity changes, primary screen, E. coli filamentation inducer project, strain DRC41, OD650, 48 h (AID 1152);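 note: E. coli MC1000 strain DRC41 lacking acrAB efflux pump and sulA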; details: E. coli DRC41 (acrAB sulA), higher = more signal, called active from +8 up or from −8 down
[2] = small-molecule binders of probe aLefty1, primary screen, biochemical, small-molecule microarray, 635/667 nm fluorescence (AID 1153); details: higher = more signal;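 note: score merges spot fluorescence with signal-to-noise ratio from the scanned slide images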
[3] = PSAC antagonists in infected red cells, primary screen, cell-based, P. falciparum Indochina, OD700, 1 h (AID 1154); details: P. falciparum Indochina infected RBC osmotic lysis, higher = more signal, called active from +8 up or from −8 down
[4] = PSAC antagonists in infected red cells, primary screen, cell-based, P. falciparum Indochina, OD700, 2 h (AID 1155);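 note: lysis reports solute entry through the parasite surface anion channel PSAC; channel blockers reduce lysis of infected cells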; details: P. falciparum Indochina infected erythrocytes, osmotic lysis OD700; higher = more signal, called active from +8 up or from −8 down
[5] = osmotic lysis modulators in infected erythrocytes, primary screen, PSAC antagonist project, cell-based, P. falciparum Indochina, OD700, 3 h (AID 1156); details: higher = more signal, called active from +8 up or from −8 down
[6] = PSAC antagonists in infected red cells, primary screen, cell-based, P. falciparum Indochina, OD700, 18 h (AID 1157); details: P. falciparum Indochina infected erythrocytes, osmotic lysis OD700, 18 h; higher = more signal, called active from +8 up or from −8 down
[7] = modulators of S6 phosphorylation in cells, primary screen, cell-based, A549, cytoblot, luminescence, serum-stimulated (AID 1158); details: A549 phospho-S6 cytoblot, 5 h, higher = more signal;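 note: serum-stimulated A549 lung adenocarcinoma cells; signal is phosphorylated S6 detected by cytoblot immunostaining with HRP secondary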
[8] = target: NADPH oxidase 2 (Homo sapiens) (UniProt P04839); test: NOX2-dependent H2O2 signal modulators, primary screen, NOX inhibitor project, cell-based, HEK293-NOX2, PMA-stimulated, Amplex Red fluorescence (AID 1159); details: 45 min, higher = more signal, called active from +8 up or from −8 down; note: test concentration not given here
[9] = target: NADPH oxidase 4 (Homo sapiens) (UniProt Q9NPH5); test: NOX4-dependent H2O2 signal modulators, primary screen, NOX inhibitor project, cell-based, HEK293-NOX4, tetracycline-induced, Amplex Red fluorescence (AID 1160); details: 45 min, higher = more signal, called active from +8 up or from −8 down
[10] = target: NADPH oxidase 5 (Homo sapiens) (UniProt Q96PH1); test: NOX5-dependent H2O2 signal modulators, primary screen, NOX inhibitor project, cell-based, HEK293-NOX5, Amplex Red fluorescence (AID 1161); details: HEK293-NOX5, ionomycin, 45 min, higher = more signal
[11] = A549 cell viability effects, profiling panel, calcein-AM fluorescence, 48 h, basal (AID 1162); details: higher = more signal; note: test concentration not given here
[12] = adipocyte viability effects, profiling panel, cell-based, 3T3-L1 adipocytes, calcein-AM fluorescence, 48 h, basal (AID 1163); details: 3T3-L1 adipocytes viability, higher = more signal; note: test concentration not given here
[13] = HepG2 cell viability effects, profiling panel, calcein-AM fluorescence, 48 h, basal (AID 1164); details: higher = more signal; note: test concentration not given here
[14] = MM1S cell viability effects, profiling panel, calcein-AM fluorescence, 48 h, basal (AID 1165); details: higher = more signal;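 note: viability of MM1S multiple myeloma cells under basal unstimulated conditions; test concentration not given here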
[15] = basal RPMI8226 viability, no added stimulus, profiling panel, cell-based, calcein-AM fluorescence, 48 h, PK04 Diversity Set (AID 1166); details: RPMI8226 myeloma viability, higher = more signal;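 note: cells grown under basal conditions without added stimulus; test concentration not given here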
[16] = basal HepG2 mitochondrial membrane potential changes, profiling panel, cell-based, JC-1 fluorescence, 24 h, 100 nL compound (AID 1167); details: higher = more signal; note: test concentration not given here
[17] = basal 3T3-L1 adipocyte mitochondrial potential changes, profiling panel, cell-based, JC-1 fluorescence, 3T3-L1 adipocytes, 24 h, 100 nL compound (AID 1168); details: JC-1 mitochondrial fluorescence, higher = more signal, called active from +8 up or from −8 down; note: test concentration not given here
[18] = basal RPMI8226 mitochondrial membrane potential changes, profiling panel, cell-based, JC-1 fluorescence, 24 h, 100 nL compound (AID 1169); details: RPMI8226 myeloma, JC-1 mitochondrial potential fluorescence, higher = more signal; note: test concentration not given here
[19] = basal MM1S mitochondrial membrane potential changes, profiling panel, cell-based, JC-1 fluorescence, 24 h, 100 nL compound (AID 1170); details: higher = more signal; note: test concentration not given here
[20] = A549 lung cancer cell viability effects, profiling panel, resazurin fluorescence, 24 h, PK04 Diversity Set (AID 1171); details: higher = more signal, called active from +8 up or from −8 down; note: test concentration not given here

NADPH oxidase 5 (Homo sapiens), sequence (Q96PH1 whole entry, looked up): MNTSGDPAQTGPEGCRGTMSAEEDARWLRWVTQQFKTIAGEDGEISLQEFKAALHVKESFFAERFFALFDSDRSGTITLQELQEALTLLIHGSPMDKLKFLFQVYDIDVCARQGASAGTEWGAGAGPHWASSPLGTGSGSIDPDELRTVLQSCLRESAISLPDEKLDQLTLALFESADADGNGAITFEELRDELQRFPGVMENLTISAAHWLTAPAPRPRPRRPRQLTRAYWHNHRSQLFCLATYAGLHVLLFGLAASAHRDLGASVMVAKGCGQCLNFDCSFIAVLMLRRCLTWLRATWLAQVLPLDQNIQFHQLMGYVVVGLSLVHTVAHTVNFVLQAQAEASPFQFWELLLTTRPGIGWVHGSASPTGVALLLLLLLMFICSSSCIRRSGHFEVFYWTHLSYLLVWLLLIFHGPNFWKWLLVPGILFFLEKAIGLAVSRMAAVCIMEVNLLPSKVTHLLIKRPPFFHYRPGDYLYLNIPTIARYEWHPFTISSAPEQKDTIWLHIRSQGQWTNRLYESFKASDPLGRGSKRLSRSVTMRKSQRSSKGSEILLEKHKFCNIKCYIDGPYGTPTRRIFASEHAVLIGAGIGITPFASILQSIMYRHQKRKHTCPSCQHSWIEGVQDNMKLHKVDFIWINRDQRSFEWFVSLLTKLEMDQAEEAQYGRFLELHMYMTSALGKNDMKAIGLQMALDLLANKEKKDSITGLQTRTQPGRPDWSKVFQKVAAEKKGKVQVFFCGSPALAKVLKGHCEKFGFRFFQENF
NADPH oxidase 2 (Homo sapiens), sequence (P04839 whole entry, looked up): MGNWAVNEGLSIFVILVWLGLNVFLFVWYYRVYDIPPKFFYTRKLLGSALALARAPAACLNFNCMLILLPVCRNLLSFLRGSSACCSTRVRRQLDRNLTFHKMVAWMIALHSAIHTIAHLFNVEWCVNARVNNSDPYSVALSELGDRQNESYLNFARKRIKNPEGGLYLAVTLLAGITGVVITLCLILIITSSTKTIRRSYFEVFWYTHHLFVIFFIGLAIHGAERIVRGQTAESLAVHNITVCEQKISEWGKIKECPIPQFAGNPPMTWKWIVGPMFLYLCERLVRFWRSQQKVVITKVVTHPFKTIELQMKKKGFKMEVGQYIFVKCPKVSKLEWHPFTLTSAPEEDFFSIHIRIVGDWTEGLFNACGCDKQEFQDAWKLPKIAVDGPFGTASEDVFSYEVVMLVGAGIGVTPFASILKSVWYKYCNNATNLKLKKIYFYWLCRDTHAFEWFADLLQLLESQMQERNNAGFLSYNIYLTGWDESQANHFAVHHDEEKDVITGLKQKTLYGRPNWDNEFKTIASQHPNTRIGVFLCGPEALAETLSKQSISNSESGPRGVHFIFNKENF
NADPH oxidase 4 (Homo sapiens), sequence (Q9NPH5 whole entry, looked up): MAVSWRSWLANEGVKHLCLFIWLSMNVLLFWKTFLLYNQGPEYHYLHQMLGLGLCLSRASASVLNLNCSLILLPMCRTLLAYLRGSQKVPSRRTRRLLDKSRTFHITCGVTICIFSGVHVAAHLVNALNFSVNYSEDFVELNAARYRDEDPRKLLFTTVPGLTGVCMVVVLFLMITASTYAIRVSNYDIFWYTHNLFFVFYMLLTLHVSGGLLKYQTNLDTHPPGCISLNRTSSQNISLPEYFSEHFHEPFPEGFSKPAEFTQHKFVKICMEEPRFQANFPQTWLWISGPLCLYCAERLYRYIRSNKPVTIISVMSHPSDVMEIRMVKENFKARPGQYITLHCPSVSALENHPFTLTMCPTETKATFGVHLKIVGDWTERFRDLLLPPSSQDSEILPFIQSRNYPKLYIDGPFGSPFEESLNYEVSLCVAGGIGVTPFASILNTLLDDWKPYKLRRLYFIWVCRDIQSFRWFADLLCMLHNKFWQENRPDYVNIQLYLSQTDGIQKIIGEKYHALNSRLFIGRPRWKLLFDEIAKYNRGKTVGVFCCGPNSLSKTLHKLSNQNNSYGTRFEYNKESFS

SMILES	z-score [1]	composite z-score [2]	z-score [3]	z-score [4]	z-score [5]	z-score [6]	z-score [7]	z-score [8]	z-score [9]	z-score [10]	z-score [11]	z-score [12]	z-score [13]	z-score [14]	z-score [15]	z-score [16]	z-score [17]	z-score [18]	z-score [19]	z-score [20]
CC(C)NC(=O)[C@@]1(c2ccc([N+](=O)[O-])cc2)CC(=O)N(C2CCCCC2)[C@@H]1c1ccc(CO)cc1	1.1 (inactive)	-0.154	0.66 (inactive)	0.168 (inactive)	0.18 (inactive)	-0.0376 (inactive)	-0.391	0.0357 (inactive)	0.164 (inactive)	-0.229	-0.68	-0.773	-0.297	-0.0629	-0.402	1.46	1.4 (inactive)	0.172	-0.123	1.38 (inactive)
CN1C(=O)C2C=CC(C(O)c3cccn3C)N(Nc3ccc([N+](=O)[O-])cc3[N+](=O)[O-])C2C1=O (stereo not given)	-0.824 (inactive)	0.551	0.627 (inactive)	1.31 (inactive)	-0.0499 (inactive)	1.17 (inactive)	-1.11	-0.797 (inactive)	-1.5 (inactive)	-1.27	-0.49	-1.35	-0.678	-2.1	0.16	-1.58	-1.16 (inactive)	0.647	-0.0962	-1.03 (inactive)
CCOC(=O)C[C@H]1[C@H](OC(=O)Cc2ccc3c(c2)OCO3)[C@@H](NC(=O)C2CCCCC2)c2cc(OCCCO)ccc2N1C(=O)c1ccccc1	2.81 (inactive)	-0.06	1.27 (inactive)	0.569 (inactive)	-0.481 (inactive)	0.0872 (inactive)	0.524	-0.233 (inactive)	0.636 (inactive)	-0.206	1.99	-0.193	-0.0568	0.567	-0.354	1.69	0.247 (inactive)	0.0348	0.137	0.745 (inactive)
COCCCNC(=O)[C@@]1(Sc2ccc(C)cc2)CC(=O)N(C2Cc3ccccc3C2)[C@@H]1c1ccc(CO)cc1	0.625 (inactive)	0.0653	1.86 (inactive)	-0.562 (inactive)	1.03 (inactive)	-1.78 (inactive)	2.12	0.00261 (inactive)	-0.107 (inactive)	-1.76	0.771	0.544	-0.603	0.762	-0.204	0.17	-0.137 (inactive)	0.445	-1.59	0.491 (inactive)
[N-]=[N+]=NCc1ccccc1[C@H]1OC(c2ccc(OCCCO)cc2)=N[C@@]1(Cc1ccccc1N=[N+]=[N-])C(=O)NCC(O)CO (stereo not given in full)	-0.502 (inactive)	0.54	27.6 (active)	21 (active)	1.37 (inactive)	2.09 (inactive)	-0.48	-3.08 (inactive)	-0.592 (inactive)	-1.71	-0.471	0.517	-0.353	-3.22	-3.36	-0.504	-0.618 (inactive)	-0.962	-0.934	0.286 (inactive)
Cn1cccc1C(O)C1C=CC2C(=O)N(c3ccccc3)C(=O)C2N1Nc1ccccc1 (stereo not given)	-0.548 (inactive)	0.358	2.42 (inactive)	1.31 (inactive)	0.361 (inactive)	1.44 (inactive)	-0.55	-1.34 (inactive)	-1.94 (inactive)	-1.81	-0.514	-1.86	0.316	-0.615	-0.244	-1.3	-0.96 (inactive)	-0.509	-1.32	-0.386 (inactive)

Source: PubChem BioAssay
